# Shown are actives, neighbours in structure and some others; about 22% of the full set was active somewhere.
# Cycloheximide cs – counter-screen for Shiga toxin inhibitors: cycloheximide protein synthesis inhibition. AID 2314. cell reporter, cycloheximide protein synthesis inhibition counterscreen. max response, %. hit rate 12% among 300,000; in the data active means max response mostly above about 13%, no sharp cut-off; inactive means mostly below about 14%; further: read at 38.3 µM for the half of the compounds with a filed dose; 0% is about no effect
# Shiga inhibitor – inhibitors of Shiga toxin in Vero cells. hit rate 9.2% among 290,000. Vero cells, Shiga toxin protein synthesis inhibition reporter. inhibition, % at 38.7 µM; in the data active means inhibition mostly above about 28%, no sharp cut-off; inactive means mostly below about 43%; further: 0% is about no effect
# LmPK inh – LmPK (Leishmania mexicana) enzyme inhibition; Q27686; purified LmPK, Kinase-Glo ATP luminescence, 1 h; Potency, µM (series often up to 57.5 µM), for inactives: top-dose activity change, negative = inhibition, most hits filed as inhibitors; hit rate 0.37% among 290,000; AID 1721; further: potency means the concentration at half of the fitted maximal effect; on the % scale 0 is the no-effect control and ±100 the full control effect
# Target sequence (Q27686 whole entry, looked up): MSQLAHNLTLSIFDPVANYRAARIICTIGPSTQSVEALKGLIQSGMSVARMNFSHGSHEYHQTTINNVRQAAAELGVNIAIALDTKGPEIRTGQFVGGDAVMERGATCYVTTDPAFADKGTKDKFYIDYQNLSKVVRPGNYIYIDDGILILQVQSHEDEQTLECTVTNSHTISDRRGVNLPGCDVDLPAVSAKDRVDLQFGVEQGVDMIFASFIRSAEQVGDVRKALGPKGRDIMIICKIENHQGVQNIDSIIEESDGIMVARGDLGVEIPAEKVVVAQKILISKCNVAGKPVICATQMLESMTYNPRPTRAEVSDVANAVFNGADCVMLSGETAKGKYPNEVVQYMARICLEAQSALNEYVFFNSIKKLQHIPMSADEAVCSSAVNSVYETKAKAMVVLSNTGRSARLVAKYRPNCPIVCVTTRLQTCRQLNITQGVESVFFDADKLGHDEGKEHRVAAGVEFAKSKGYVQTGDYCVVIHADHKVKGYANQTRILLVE
#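 Kinase-Glo luminescence read after 1 h RT reaction of 0.1 nM LmPK with 0.5 mM PEP and 0.1 mM ADP. Activity scaled between uninhibited and enzyme-free controls.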
# Pf growth 48h – P. falciparum growth inhibition at 48 hours (one generation). P. falciparum luciferase growth in erythrocytes, 48 h. Potency, µM (titrated, usually from 28.7 µM), inactives show at the top dose activity change, negative = inhibition, usual class: inhibitors. hit rate 5.9% among 310,000; further: potency means the concentration at half of the fitted maximal effect; on the % scale 0 is the no-effect control and ±100 the full control effect
#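 Luciferase-expressing parasites in RBCs, 2% Hct / 0.1% parasitemia final; RPMI 1640 + 0.5% Albumax; 37 C, 5% CO2, one generation; luminescence read-out, lower signal = inhibition.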
# Pf growth 96h – P. falciparum growth inhibition at 96 hour, primary screen for plastid delayed-death inhibitors. P. falciparum luciferase reporter growth, 96 h. Potency, µM (highest dose often 28.7 µM), for the others: top-dose activity change, negative = inhibition, usual class: inhibitors. hit rate 6.9% among 320,000; further: potency means the concentration at half of the fitted maximal effect; on the % scale 0 is the no-effect control and ±100 the full control effect
#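 Compounds incubated with erythrocytes infected by luciferase-expressing P. falciparum (2% hematocrit, 0.05% parasitemia final) for 96 hours, 37 C in 5% CO2. Growth inhibition scored as decreased luciferase luminescence.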
# * marks the source's active call; other numbers are inactive results; i = inactive; ? = inconclusive; · = no result given; + = active, no number; [ ] = another dose, or the depositor's remark. Unless noted, the call rests on the fitted dose curve; in most records, active means well fitted inhibition curve with a large enough effect; inconclusive means small, poorly fitted or top-dose-only effect, or another doubt; inactive means no such curve, though single readings can be large or run the other way.
SMILES,Cycloheximide cs,Shiga inhibitor,LmPK inh,Pf growth 48h,Pf growth 96h
Cc1onc(-c2ccccc2)c1-c1ccnc(N)n1,-1.1,-5.3,-5.8%,1.0%,?
Cc1cc2cc(C#N)c(SCC(=O)Nc3nonc3C)nc2cc1C,14.1,16.3,-2.5%,16.0%,14.2%
O=C(Nc1ccccc1N1CCCC1)c1cc(=O)[nH]c2ccccc12,·,·,·,-6.4%,-3.9%
O=C(COc1ccc(Cl)cc1Cl)N1CCCC1,1.0,-3.3,2.5%,·,-14.0%
COCCCNC1=C(Cl)C(=O)c2ccccc2C1=O,33.1*,48.9*,-11.3%,4.15µM*,2.33µM*
Cn1c(=O)c2cc(S(=O)(=O)NC(C(=O)N3CCCCCC3)c3ccccc3)ccc2n(C)c1=O (stereo not drawn),-5.4,-12.4,2.2%,·,10.4µM*
COc1cccc([C@@H]2CC=C(C(=O)O)[C@H](c3ccc(Cl)cc3)N2S(=O)(=O)c2ccc(C)cc2)c1,·,·,·,?,9.28µM*
O=C(c1nc[nH]c1C(=O)N1CCN(c2ccccc2)CC1)N1CCN(c2ccccc2)CC1,·,·,·,32.5%,56.8%
Cc1ccc(NC(=O)COC(=O)c2ccccc2-c2nc3ccccc3s2)c(C)c1,-2.8,-13.4,2.3%,-8.6%,-11.1%
CCCNC(=S)N1CCC(NC(=O)C2CCCCC2)CC1,-8.3,23.9,-1.1%,24.0%,47.9%
CC(=O)Nc1ccc(OC(=O)CC2SC(=O)NC2=O)cc1 (stereo not drawn),-1.4,-3.3,9.2%,·,23.4%
O=C(CN(Cc1ccco1)C(=O)Cn1nnc(-c2cccs2)n1)NCC1CCCO1 (stereo not drawn),-1.8,-5.7,1.0%,1.0%,27.8%
COc1ccc2c(=O)c(N3C(=O)c4ccccc4C3=O)c(C)oc2c1,-2.4,1.7,-2.4%,9.7%,-16.9%
COc1ccc(N(CC(=O)NCc2ccccc2Cl)S(=O)(=O)c2c(C)noc2C)cc1,-4.9,-9.7,-1.3%,?,?
CCc1cc(C(=O)c2ccc(C)cc2)c(NC(=O)CCl)s1,48.7*,73.0*,1.2%,?,?
CC(C)=CC(=O)Nc1nc2ccc([N+](=O)[O-])cc2s1,44.5*,55.1*,-1.4%,?,11.3%
O=C(NCC(c1ccco1)N1CCCC1)c1ccccc1F (stereo not drawn),6.4,-7.6,0.4%,3.8%,·
Cc1ccccc1Nc1nc(N)nc(COC(=O)CCS(=O)(=O)c2ccc(Cl)cc2)n1,·,·,·,20.7%,5.4%
CC1CN(C(=O)c2ccccc2Nc2ccc(SC(F)F)cc2)CC(C)O1 (stereo not drawn),-2.6,-6.3,0.7%,?,?
O=C(CCS(=O)(=O)CCN1CCOCC1)NCNC(=O)CCS(=O)(=O)CCN1CCOCC1,-1.1,-14.0,2.3%,-9.7%,-2.0%
O=c1[nH]c(C2CCN(S(=O)(=O)c3ccccc3)CC2)nc2c1nnn2Cc1c(F)cccc1Cl,-10.7,17.9,-0.2%,?,5.22µM*
CCC(NC(=O)CN1CCN(C(=O)c2cccs2)CC1)c1ccc(C)cc1 (stereo not drawn),·,·,·,0.9%,5.2%
O=C(c1ccc2oc(CCCc3ccccc3)nc2c1)N1CCCC(CCCO)C1 (stereo not drawn),29.9*,47.1*,-0.4%,-8.9%,?
C/C(=N/OC(=O)c1c(-c2c(Cl)cccc2Cl)noc1C)c1cnccn1,-1.8,-7.3,5.0%,2.6%,-2.2%
O=c1cc[nH]c2c(Cl)cccc12,20.7*,40.7*,-0.3%,162.1%,0.0%
SMILES,Cycloheximide cs,Shiga inhibitor,LmPK inh,Pf growth 48h,Pf growth 96h
CCN(CC)c1nc2ccccc2c(N)c1-c1ccccc1,-3.6,28.8,-1.5%,14.7µM*,-2.5%
O=C(OCc1ccccc1)c1cn(-c2ccccc2)nc1-c1ccncc1,4.7,7.4,0.4%,?,9.28µM*
O=C(CSc1cccc[n+]1[O-])Nc1ccc([N+](=O)[O-])cc1Cl,-6.4,-6.5,0.9%,-18.1%,-4.0%
O=C1CCC(C(=O)Nc2ccccc2N2CCOCC2)=NN1,0.7,9.8,-3.1%,-14.0%,7.6%
CCC(=O)Nc1cccc(NC(=S)NC(=O)c2ccc(Cl)cc2Cl)c1,42.4*,23.4,1.6%,2.8%,?
CCSc1ccc(-c2cccc([N+](=O)[O-])c2)nn1,52.7*,+,15.3%[11.5 µM],134.4%,61.6%
COc1cc(/C=N\NC(=O)OC(C)(C)C)ccc1OC(=O)c1ccco1,18.8,81.9*,5.6%,?,36.7%
COc1ccc(N=C2NN=C(c3ccc4c(c3)OCCO4)CS2)cc1,21.2*,6.4,3.3%,·,-84.3%

# From PubChem BioAssay
